# Laboratory results from the supplement of paper PMC10121225.
# Counter-ions that a name gives are not always drawn.
# Test system: hN + hpA co-culture (H1 iNGN2 human neurons + human primary astrocytes)
# Experiment: presynaptic density (SYNAPSIN1 puncta per MAP2 neurite area), Z-score vs DMSO controls; higher = more presynaptic puncta (synapse-promoting)
# Settings: 3 µM; 72 h
# 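Also: immunostained co-cultures imaged by high-content microscopy, Z-score per plate against mean and SD of 0.1% DMSO wells, compounds added on differentiation day 18, analysed day 21.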
row,SMILES,presynaptic density (Z-score)
1,C[C@]12C=CC(=O)N[C@@H]1CC[C@@H]1[C@@H]2CC[C@]2(C)[C@@H](C(=O)Nc3cc(C(F)(F)F)ccc3C(F)(F)F)CC[C@@H]12 [Dutasteride],-1.23
2,Nc1nc(N)c2nc(-c3cccc(O)c3)c(-c3cccc(O)c3)nc2n1,1.05
3,O=C(C[S+]([O-])Cc1ccco1)NC/C=C\COc1cc(CN2CCCCC2)ccn1 (stereo unspecified) [Lafutidine],-0.624
4,COc1cc2c(cc1Cc1cccc(Cl)c1F)c(=O)c(C(=O)O)cn2[C@H](CO)C(C)C [Elvitegravir (GS-9137],0.597
5,Cc1ccc(-c2cc(C(F)(F)F)nn2-c2ccc(S(N)(=O)=O)cc2)cc1,-0.625
6,CCN(CC)CCNC(=O)c1cc(Cl)c(N)cc1OC [MetoclopraMide HCl],0.023
7,"NC(=O)C1CCCc2c1[nH]c1ccc(Cl)cc21 (stereo unspecified) [6-Chloro-2,3,4,9-tetrahydro-1H-carbazole-1-carboxamide]",0.159
8,CC[C@H](NC(=O)[C@H](C)NC)C(=O)N1C[C@@H](O)C[C@H]1Cc1c(-c2[nH]c3cc(F)ccc3c2C[C@@H]2C[C@H](O)CN2C(=O)[C@H](CC)NC(=O)[C@H](C)NC)[nH]c2cc(F)ccc12 [Birinapant],0.314
9,Cc1c(-c2ccc(O)cc2)n(Cc2ccc(OCCN3CCCCCC3)cc2)c2ccc(O)cc12 [Bazedoxifene HCl],-0.982
10,Nc1ncnc2c1c(-c1cccc(OCc3ccccc3)c1)cn2C1CC(CN2CCCC2)C1 (stereo unspecified),-1.9
11,Cc1ccc([C@@H]2O[C@H](CO)[C@@H](O)[C@H](O)[C@H]2O)cc1Cc1ccc(-c2ccc(F)cc2)s1 [Canagliflozin],-0.473
